# From the supplement of paper PMC6555819
# Tested on: PPARg:RXRa IVT, anti-PPARg (NR concentration 270 nM, RXRa partner concentration 90 nM)
# Experiment: PBM binding z-score (relative to random genomic background probes); higher = stronger binding; sequences stand for … in GC…GCGATTGACAGCGTAGAATGAAGG
# Method in brief: (§1)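 Scanned fluorescence from custom Agilent 4×180K protein-binding microarrays was regression-normalized. Binding z-scores use random background probes as reference. Ligand-free nuclear receptor dimers were incubated on the arrays for 1 h and detected with antibodies against each partner (one per run).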
row,Sequence,PBM binding z-score
1,TATACAGGGTCAAAGGCCACAGTACGAATGTCGA,5.48
2,GATACAGGGTCAGCTAGAGCCCAGAGTATGGAAA,2.13
3,TATACAGGGACAAAGGCCAGAGTACGAATGTCGA,1.3
4,TCGAGTAGGTTAGGGGCATTGAGAATGGCGTCGA,1.45
5,CCTCGGAGGACAGAAGGTCAGAGCTGTCCGCTTT,-0.199
6,CGTCCAAGGTCATAGGAGGTCCGTGAAGACAGAT,3.47
7,AGTCAAAGTCCACTAGGTAACGTAAGATTCAGCT,1.83
8,CCTTACGGGTCACGAGGTTATAGAACGACGAGCG,5.47
9,TGAATGAGGTTATAAGAACAGGGAACGTTGCAAA,1.75
10,CGAACTACGTCATTGACAGGACAGTGAATAGTAA,-0.155
11,ATACCAAGGTGATCGTGAGGTGGTTGATACTAAC,0.996
12,TCTAGTTGCTCACGGAGGTCACACACGACGGGTA,2.24
13,CCTCGGGGGACAACAGGAGGTCAGAGCTGCCAGA,1.99
14,CTCGAAAGGTCGGTTGAGGTGAGTATTCGGATAA,0.955
15,TAGCCTAGGTCATATCGGGCCAGTATACGCTATA,2.19
16,AGAACGAGGGCACGCTGAGTTGTTAGCAGAGTAG,3.92
17,ACAGACTGGTGATGAAGGTAACTCAGGCTATCAT,-0.401
18,CTCGAAAGGTCGTGCTCAGGTGAGTCTACCAAAC,1.81
19,AGAACGAGGGCACGCTGAGTTGACAGCAGAGTAG,3.77
20,ACTAGCAAGCCAAGTTTGGGTCACTCAAACAAAG,0.332

row,Sequence,PBM binding z-score
1,CCTTACGGCTCAAGGTTATAGCACGGGTGGTACG,-0.312
2,CCTATTAGTTGACCATAAGGGCTACCGAAGCTCG,0.104
3,CGAACTAGGTCAAGGAAAGTGAATCTCCGCACGC,8.29
4,TGTCAAAGTTCAAAGGTAACGTAAGTATCCACAC,4.66
5,GCTGCTAGGTCAACTGATGGTCAGCCAAAGCTCG,3.92
6,CATGCAGGGTCAGCTAGGCCAGAGTAGGGACGGC,1.98
7,TCATGTAGATCAACAGGAGGTTAAGAAAGATCGA,0.504
8,TTACCAAGGAGAAAGGTCGTTGATGCACGCCTTG,0.908
9,AGTTAAAGTTCATCTAGGTAACGTAAGATATGCT,3.39
10,CGAACTAGGTCATTGACAGGCCAGTGAATAGTAA,7.98
11,GCTGCTAGGTCAACTGATGGTCAGGTAAAGCTCG,4.23
12,TCTAGCAGGCCAGAGGGTCACACAAGAGGTACGG,1.38
13,ATATGTCGGTTAGCTGGGGTCATTCAGACTAGGC,2.25
14,TCATATAGGTAATTCAGGTGAAAGTCGGCATCTA,3.55
15,CCTCGAAGGACAGAAGGTCAGAGCTGTCCGCTTT,-0.0413
16,TGAATGATGTTAAAGATCAGGGAACGTGGCGTCG,0.00051
17,TCCTATAGGTAATACAGGTGAAAGTCGGCATCTA,2.12
18,ACTAGCAGGCCAAGTTGGGGTCACTCAAACAAAG,2.36
19,CGTCCAAGGTCATAGGAGGGCAGTGAAGACAGAT,3.89
20,ATCTAAAGGTCGACGAGGTGAGTATACACCGTTT,2.35

# Tested on: PPARg DBDmut:RXRa IVT, anti-PPARg (DBD mutation: PPARg1 K132A/R137A, NR concentration 270 nM, RXRa partner concentration 90 nM)
# Experiment: as above
# Method in brief: as §1
row,Sequence,PBM binding z-score
1,TATACAGGGTCAAAGGCCACAGTACGAATGTCGA,3.56
2,GATACAGGGTCAGCTAGAGCCCAGAGTATGGAAA,-0.422
3,TATACAGGGACAAAGGCCAGAGTACGAATGTCGA,0.681
4,TCGAGTAGGTTAGGGGCATTGAGAATGGCGTCGA,-1.19
5,CCTCGGAGGACAGAAGGTCAGAGCTGTCCGCTTT,-1.36
6,CGTCCAAGGTCATAGGAGGTCCGTGAAGACAGAT,0.84
7,AGTCAAAGTCCACTAGGTAACGTAAGATTCAGCT,0.418
8,CCTTACGGGTCACGAGGTTATAGAACGACGAGCG,0.77
9,TGAATGAGGTTATAAGAACAGGGAACGTTGCAAA,0.842
10,CGAACTACGTCATTGACAGGACAGTGAATAGTAA,0.611
11,ATACCAAGGTGATCGTGAGGTGGTTGATACTAAC,0.272
12,TCTAGTTGCTCACGGAGGTCACACACGACGGGTA,0.833
13,CCTCGGGGGACAACAGGAGGTCAGAGCTGCCAGA,0.461
14,CTCGAAAGGTCGGTTGAGGTGAGTATTCGGATAA,-0.267
15,TAGCCTAGGTCATATCGGGCCAGTATACGCTATA,0.112
16,AGAACGAGGGCACGCTGAGTTGTTAGCAGAGTAG,0.505
17,ACAGACTGGTGATGAAGGTAACTCAGGCTATCAT,0.194
18,CTCGAAAGGTCGTGCTCAGGTGAGTCTACCAAAC,-0.131
19,AGAACGAGGGCACGCTGAGTTGACAGCAGAGTAG,1.38
20,ACTAGCAAGCCAAGTTTGGGTCACTCAAACAAAG,-1.3

row,Sequence,PBM binding z-score
1,CCTTACGGCTCAAGGTTATAGCACGGGTGGTACG,-1.23
2,CCTATTAGTTGACCATAAGGGCTACCGAAGCTCG,0.267
3,CGAACTAGGTCAAGGAAAGTGAATCTCCGCACGC,1.18
4,TGTCAAAGTTCAAAGGTAACGTAAGTATCCACAC,1.24
5,GCTGCTAGGTCAACTGATGGTCAGCCAAAGCTCG,0.564
6,CATGCAGGGTCAGCTAGGCCAGAGTAGGGACGGC,0.517
7,TCATGTAGATCAACAGGAGGTTAAGAAAGATCGA,0.449
8,TTACCAAGGAGAAAGGTCGTTGATGCACGCCTTG,0.246
9,AGTTAAAGTTCATCTAGGTAACGTAAGATATGCT,1.68
10,CGAACTAGGTCATTGACAGGCCAGTGAATAGTAA,0.866
11,GCTGCTAGGTCAACTGATGGTCAGGTAAAGCTCG,-0.376
12,TCTAGCAGGCCAGAGGGTCACACAAGAGGTACGG,-0.514
13,ATATGTCGGTTAGCTGGGGTCATTCAGACTAGGC,0.889
14,TCATATAGGTAATTCAGGTGAAAGTCGGCATCTA,1.64
15,CCTCGAAGGACAGAAGGTCAGAGCTGTCCGCTTT,-0.921
16,TGAATGATGTTAAAGATCAGGGAACGTGGCGTCG,0.678
17,TCCTATAGGTAATACAGGTGAAAGTCGGCATCTA,0.665
18,ACTAGCAGGCCAAGTTGGGGTCACTCAAACAAAG,-0.0232
19,CGTCCAAGGTCATAGGAGGGCAGTGAAGACAGAT,1.14
20,ATCTAAAGGTCGACGAGGTGAGTATACACCGTTT,0.97
